Screens: PubChem, University of Kansas High Throughput Screening Laboratory
Hits are enriched below; roughly 3.5% of the tested compounds scored in any of these assays.
mHTT-CaM PPI inh: inhibitors of human mutant huntingtin-calmodulin interaction | P42858 | AlphaScreen His-mHTT/GST-CaM binding, luminescence | inhibition, % at 15 µM | 190,000 compounds, 3.6% hits
Pf apPOL block: Pf-apPOL DNA polymerase inhibition | inhibition, % at 10 µM | Recombinant Pf-apPOL, molecular beacon fluorescence, 1.5 h | 210,000 compounds, 0.25% hits
Numbers stand for hits; – = inactive; · = no result given; ! = not confirmed by another sample. Rule as the data show it: active = inhibition above about 50%; inactive = the rest.

SMILES	mHTT-CaM PPI inh	Pf apPOL block
Cc1ccc(C(=O)O)cc1-c1ccc(/C=C2/NC(=O)NC2=O)o1	–	–
CCC(=O)N1CCN(c2nc3c(s2)CC(C(=O)N2CCOCC2)CC3)CC1 (centres undefined)	–	–
COc1cccc(N2CCN(c3ncc4c(n3)CCN(Cc3cccc(F)c3)C4)CC2)c1	58	–
CC1CCc2cc(F)cc3c(O)c(C(=O)NCCCN(C)C)c(=O)n1c23 (centres undefined)	99.0	–
CCC(C(=O)Nc1cccc([N+](=O)[O-])c1)c1ccccc1 (centres undefined)	–	–
COc1ccc(C(=O)N2CCC3(CC2)CC(=O)c2ccccc2O3)cc1OC	–	–
CCOc1ccc(NC(=O)c2cnccn2)cc1	–	–
CCN1C=C(Cc2ccc(F)cc2)C2=C(C1)C(c1ccc(F)cc1)C(C#N)=C(N)O2 (centres undefined)	85	–
CCOc1ccccc1NC(=O)N1CCCC1c1cccc(F)c1 (centres undefined)	–	–
Cc1ccc2cccc(SCc3ccc([N+](=O)[O-])cc3)c2n1	–	–
CC1=C(C#N)C(=O)N(C)C(=O)/C1=C\c1ccc(-c2ccc(Br)cc2C(=O)O)o1	–	–
NC(=O)c1cccc(N=c2oc3ccc(Br)cc3cc2C(N)=O)c1	71	–
NS(=O)(=O)c1ccc(Nc2nc(-c3ccncc3)cs2)cc1	–	–
Cc1ccnc(Nc2nc(CC(=O)NCc3ccco3)cs2)c1	68.3	–
O=C(/C=C/c1ccccc1)O/N=C1\CCCc2oc3c(c21)CCCC3	–	–
O=C(NC1CC2CC1N(C(=O)c1ccc(Cl)s1)C2)c1cccs1 (centres undefined)	–	–
O=C(CSCc1ccccc1)Nc1nnc(-c2ccsc2)o1	–	–
CN1CCN(C(=O)C2CCN(S(=O)(=O)N3CCC4(CC3)OCCO4)CC2)CC1	–	–
COc1ccc(Nc2nc(Nc3ccc(O)cc3)nc(C)c2[N+](=O)[O-])cc1	78.0	–
CCCSc1nnc2c(n1)OC(c1ccco1)Nc1ccc(Br)cc1-2 (centres undefined)	53	–
Cc1ccc(Cn2cc(CCC(=O)NCc3ccccn3)c3ccccc32)cc1	78	–
CCCCNC(=O)c1cnn2c(C)c(Cc3ccc(Cl)cc3)c(C)nc12	–	–
CC1=NN(c2ccccc2)C(=O)/C1=C/c1ccc[nH]1	81.0	–
O=C(NCc1c[nH]c2ncccc12)C1CCC1	–	–
Cc1ccc(CC(=O)Nc2nnc(C3CC(=O)N(c4ccc(F)cc4)C3)o2)cc1 (centres undefined)	–	–
SMILES	mHTT-CaM PPI inh	Pf apPOL block
COc1ccc(CNC(=O)c2ccc(N3CCNC(c4ccccc4)C3)nc2)cc1 (centres undefined)	–	–
CCc1nnc(NC(=O)c2ccc(S(=O)(=O)N3CCc4ccccc4C3)cc2)o1	55.0	–
O=S(=O)(N=C(NS(=O)(=O)c1ccc(Cl)cc1)c1ccccc1)c1ccccc1	–	–
COc1ccc(N2C(=O)c3ccc(Oc4ccc(N)cc4)cc3C2=O)cc1OC	–	–
Cc1ccc(NC(=O)CN2C(=O)S/C(=C\c3ccccc3)C2=O)cc1C	–	–
CC(C(=O)Nc1nc2ccccc2s1)N1C(=O)c2ccccc2C1=O (centres undefined)	–	–
CCN1CCN(c2cc(Oc3ccc(F)c(F)c3)ncn2)CC1	–	–
CN(Cc1ccccc1)S(=O)(=O)c1ccc(C(=O)Nc2nc(-c3ccccn3)cs2)cc1	–	–
O=C(CN1C(=O)/C(=C/c2ccc(C(F)(F)F)cc2)Sc2ccccc21)NCc1ccccn1	–	–
O=C(NC1CCCC1)C1CCCN(C(=O)c2ccc(F)c(F)c2)C1 (centres undefined)	–	–
Cc1cccn2cc(CCNS(=O)(=O)c3ccccc3F)nc12	–	–
Cc1nc(-c2ccc(C(=O)Nc3ccc(F)cc3C)cc2)cs1	–	–
CC1=C(C#N)C(c2cccnc2)C2=C(CC(c3ccc(Cl)cc3)CC2=O)N1 (centres undefined)	–	–
COc1ccc(-c2[nH]n(-c3nc4ccccc4s3)c(=O)c2C=NCc2ccccn2)cc1	84	–
NNC(=O)c1ccc2[nH]c3c(c2c1)CCCC3	–	–
CCCOc1ccc(N2C(=O)CC(N3CCC(C(N)=O)(N4CCCCC4)CC3)C2=O)cc1 (centres undefined)	–	–
Cc1ccc(C2CC(c3ccc(F)cc3)n3nnnc3N2)cc1 (centres undefined)	–	–
CNC(=O)C1CCCN(c2nc3ncn(CC(=O)Nc4cccc(F)c4)c(=O)c3s2)C1 (centres undefined)	–	–
COc1ccccc1C(=O)Nc1nc2n(n1)C(c1ccccc1)C=C(c1ccccc1)N2 (centres undefined)	68	–
Cc1c(Cl)c([N+](=O)[O-])nn1CCCC(=O)N(Cc1ccccc1)Cc1ccccc1	84.0	–
COc1cc(N/C=C(\C#N)c2nc(-c3ccc([N+](=O)[O-])cc3)cs2)c(OC)cc1Cl	–	–
COc1ccc(N2CCN(C(=O)c3sc4cccc(F)c4c3OC)CC2)cc1	64	–
CNC(=O)c1cc(Nc2nnc(-c3ccc(O)cc3)c3ccccc23)ccc1OC	–	–
Cc1cc(C)cc(N2COc3cc4c(cc3C2)OCO4)c1	53.0	–
O=C(NCCSCc1ccco1)c1cncc(Br)c1	·	–
SMILES	mHTT-CaM PPI inh	Pf apPOL block
Cc1ccc(C)c(N=Cc2cccc([N+](=O)[O-])c2)c1	–	–
CCOc1ccc(C(=O)N2CCCN(C3CCN(Cc4ccc(F)cc4)C3=O)CC2)cc1 (centres undefined)	–	–
O=C(NCCN1CCCCC1)c1cn2ccccc2n1	–	–
O=C(CSCc1ccccc1)NCCc1csc(-c2ccc(F)cc2)n1	–	–
CCc1ccc(NC(=O)c2cc3c(CO)cnc(C)c3oc2=Nc2ccc(OC)cc2OC)cc1	–	57
COc1ccc(C2CC(=O)C3=C(C2)Nc2ccccc2NC3c2ccc(Cl)s2)cc1OC (centres undefined)	56	–
CCCCN(CC)S(=O)(=O)c1ccc(C(=O)Nc2nnc(C3CC3)o2)cc1	–	–
COc1cc(C2N(c3ccc(Cl)cc3)C(=O)C3CCCN32)cc(OC)c1OC (centres undefined)	–	–
O=[N+]([O-])c1cc(F)c(N2CCOCC2)cc1N1CCOCC1	–	–
O=C1C(=CC=Cc2ccco2)Oc2cc(O)ccc21	57.7!	51.2
COc1cccc(C2Oc3c(OC)cccc3C3CC(c4ccc(C)o4)=NN32)c1 (centres undefined)	57.0	–
NC(N)=NC(N)=Nc1cc(-c2cccs2)[nH]n1	·	–
Cc1cc(C)cc(C(=O)Nc2ccc3c(c2)Sc2ncccc2C(=O)N3C)c1	72.9	–
CCOc1cccc(N2CCN(C(=O)c3cccc(OC)c3)C(C)C2=O)c1 (centres undefined)	–	–
O=C(/C=C/c1ccc(-c2ccc(Cl)cc2)o1)c1ccco1	58	–
O=C(Cn1c(=O)n(CCc2ccccc2)c(=O)c2ncccc21)Nc1ccc2c(c1)OCO2	–	–
CC(C)Cn1c(=O)c2c(ncn2Cc2ccc(F)cc2)n(-c2ccccc2)c1=O	–	–
O=C1CC(C(=O)N2CCN(Cc3ccccc3)CC2)CN1CCc1c[nH]c2ccc(F)cc12 (centres undefined)	55	–
O=C(NC1CC1)c1ccc(OCC2CCN(C(=O)Cc3cccs3)CC2)cc1	–	–
Cc1ccc(S(=O)(=O)Nc2cc(S(=O)(=O)O)c(N)c3c2C(=O)c2ccccc2C3=O)cc1	79	–
Cc1ccccc1CN1C(=O)/C(=C/C(=O)O)Sc2ccccc21	–	–
CN(C)CCCN1c2ccccc2Sc2ccc(Cl)cc21	·	–
